Laboratory results: paper PMC4336329 (PLoS ONE, 2015)
In all, about 310,000 compounds went through this assay and about 2,200 (0.71%) showed an effect of 50% or more. The effect is printed as a negative number. Shown is part of a subset that was picked to be rich in strong results.

Molecular target: human ether-à-go-go-related gene (hERG) potassium channel (human, UniProt Q12809)
Experiment: primary screen, population patch clamp on CHO cells stably expressing hERG; higher = less effect of the substance

Chain of human ether-à-go-go-related gene (hERG) potassium channel (Q12809 whole entry, looked up): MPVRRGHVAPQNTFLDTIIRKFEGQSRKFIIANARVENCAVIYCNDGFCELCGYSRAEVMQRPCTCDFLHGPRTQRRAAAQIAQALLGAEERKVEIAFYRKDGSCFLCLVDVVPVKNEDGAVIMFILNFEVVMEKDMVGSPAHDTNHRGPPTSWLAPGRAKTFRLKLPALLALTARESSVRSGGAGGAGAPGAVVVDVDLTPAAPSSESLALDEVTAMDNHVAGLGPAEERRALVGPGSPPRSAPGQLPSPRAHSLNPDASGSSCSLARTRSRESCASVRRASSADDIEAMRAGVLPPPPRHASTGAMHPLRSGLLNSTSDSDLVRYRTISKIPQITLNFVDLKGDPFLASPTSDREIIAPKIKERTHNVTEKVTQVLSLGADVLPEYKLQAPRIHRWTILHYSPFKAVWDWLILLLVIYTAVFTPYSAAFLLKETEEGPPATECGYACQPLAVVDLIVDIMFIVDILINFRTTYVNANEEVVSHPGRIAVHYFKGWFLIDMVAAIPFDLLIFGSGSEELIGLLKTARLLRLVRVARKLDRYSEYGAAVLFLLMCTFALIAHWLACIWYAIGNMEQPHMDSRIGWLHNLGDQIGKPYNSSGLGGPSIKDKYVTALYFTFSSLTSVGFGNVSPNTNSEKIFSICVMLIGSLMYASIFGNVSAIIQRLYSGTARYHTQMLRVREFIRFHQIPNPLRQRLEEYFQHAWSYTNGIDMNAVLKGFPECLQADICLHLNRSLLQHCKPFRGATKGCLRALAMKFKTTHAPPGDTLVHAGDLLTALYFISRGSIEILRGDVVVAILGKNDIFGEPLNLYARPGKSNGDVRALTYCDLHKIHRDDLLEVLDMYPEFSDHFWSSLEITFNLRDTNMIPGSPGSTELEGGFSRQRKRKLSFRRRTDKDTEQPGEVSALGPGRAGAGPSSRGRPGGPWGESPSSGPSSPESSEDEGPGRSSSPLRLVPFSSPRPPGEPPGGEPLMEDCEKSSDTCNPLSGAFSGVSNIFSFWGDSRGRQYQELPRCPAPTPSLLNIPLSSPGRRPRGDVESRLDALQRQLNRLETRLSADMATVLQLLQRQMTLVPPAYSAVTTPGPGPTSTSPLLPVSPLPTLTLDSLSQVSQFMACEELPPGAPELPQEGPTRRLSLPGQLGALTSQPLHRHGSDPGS

SMILES | hERG current change (%, negative = inhibition) at 1uM [%]
CC(c1ccccc1)C1CC(=O)N(CC(=O)O)C1=O (stereo not drawn) | 16.2
CCCN1CCN(CCCNC(=O)C2CCN(c3nnc(-n4c(C)ccc4C)s3)CC2)CC1 | 13.1
C[N+](C)(C)CCN(Cc1ccc(Cl)cc1)c1ccccn1.[I-] | 6.09
COC(=O)c1[nH]c2ccc(Br)cc2c1NC(=O)CN1CCCCC1CCO (stereo not drawn) | 5.4
Cc1ccc(OCCN2CCNCC2)c([N+](=O)[O-])c1.O=C(O)C(=O)O | 17.4
COc1ccc(C(=O)N2CCC(C(=O)c3c(C)cc(C)cc3C)CC2)cc1 | -8.27
CC(=O)Oc1ccc(-c2nc3c(C)cccc3c(=O)o2)cc1 | 11.9
Cc1ccccc1CN1CCN(CC(=O)NCCCN2CCN(c3ccc(F)cc3)CC2)C1=O | -52
CCCSc1nc2c(c(=O)[nH]c(=O)n2C)n1Cc1ccccc1 | 2.13
CCOc1ccc(C(=O)NC2CC3CCCC(C2)N3Cc2ccccc2)cc1 (stereo not drawn) | -20.4
Cc1csc(NC(=O)CCCc2cccs2)n1 | 1.69
CCN(CC)CC(=O)c1c[nH]c2ccc(OC)cc12 | 3.98
CC[n+]1c(/C=C/c2ccc(OC)c(OC)c2)ccc2ccccc21.[I-] | 13.8
O=C(NC1(C(F)(F)F)NC(=O)N(Cc2ccco2)C1=O)c1cccs1 (stereo not drawn) | 19.2
CCCc1nc(NC(C)=O)c(C#N)c(-c2ccco2)c1CC | 0.0807
CC1CCCN(CC(O)COC(c2ccccc2)c2ccccc2)C1 (stereo not drawn) | -15
O=C(/C=C/c1c(Cl)cccc1Cl)N1CCN(c2ncccn2)CC1 | -53
COc1ccccc1CN1CCCC(C(=O)c2ccccc2SC)C1 (stereo not drawn) | -27.3
Cc1c(C(=O)N(C)Cc2ccccc2)oc2ccc(S(=O)(=O)N3CCCC3)cc12 | -0.449
COc1cc(C(CCN2CCOCC2)c2c(OC)cc(OC)c3c(C)cc(=O)oc23)cc(OC)c1OC (stereo not drawn) | -70.3
O=C(Nc1c(C(=O)N2CCOCC2)oc2ccccc12)c1cccc([N+](=O)[O-])c1 | 11.4

SMILES | hERG current change (%, negative = inhibition) at 1uM [%]
COc1ccc(N(CC(=O)NC2CCCCC2)S(=O)(=O)c2c(C)[nH]c(=O)[nH]c2=O)cc1 | 15.2
COc1ccc(-c2n[nH]c(=S)n2-c2ccc(Br)cc2)cc1OC | 16.7
CCc1cc2c(=O)n(Cc3ccco3)c(SCC(=O)N(C)C3CCS(=O)(=O)C3)nc2s1 (stereo not drawn) | -85.4
CCOC(=O)C1(Cc2ccc(Cl)cc2)CCN(Cc2ccon2)CC1 | 5.86
COc1ccccc1OCC(=O)Nc1ccccc1C(=O)NC1CC1 | 1.98
CC1(C(=O)N2CCN(c3ccccc3)CC2)CC1(Cl)Cl (stereo not drawn) | 10.3
Cc1ccccc1NC(=O)C1CCCN1C(=O)NC1CCCCC1 (stereo not drawn) | 17.4
O=c1nc(-c2ccccc2)cc(C(F)(F)F)[nH]1 | 21.3
CC(=O)c1coc2ccc(OCC(=O)O)cc12 | -0.294
O=C(NC1CCCN(c2ccc(C(F)(F)F)cn2)C1)c1ccnc(Cl)c1 (stereo not drawn) | -9.21
O=[N+]([O-])c1ccc(OCC(O)CNCCNc2nccc(C(F)(F)F)n2)cc1 (stereo not drawn) | -77.9
CCCC(=O)NC(=S)Nc1ccc(NC(=O)c2cccs2)cc1 | -3.11
Cc1ccc(NCc2nnc(SCc3ccc(C#N)cc3)n2Cc2ccco2)c(C)c1 | -54.9
C[C@]12CCC(=O)CC1CCC1C2CC[C@]2(C)C(OC(=O)CCC(=O)O)CCC12 (stereo partly drawn) | 9.84
COc1ccc(CNn2c(-c3cccc(C)c3)nc3ccccc3c2=O)cc1OC | -54.8
CCC(c1nnnn1CS(=O)(=O)c1ccc(C)cc1)N1CCC(C(N)=O)CC1.Cl (stereo not drawn) | -3.7
Cl.OC(COCC1COc2ccccc2O1)CN1CCN(c2ccccc2F)CC1 (stereo not drawn) | -19.9
CC1CCN(CCCn2c(=S)[nH]c3ccccc3c2=O)CC1 | -13.5
COc1ccc(NC(=O)CN2CCN(CC(=O)Nc3ccc4c(c3)OCO4)CC2)cc1 | -85.9
Cc1cc(C)c2nc(N3CCC(C(=O)NCc4ccccn4)CC3)sc2c1 | 9.75
Cc1ccc(C)c(COc2coc(CN3CCN(C(=O)c4ccco4)CC3)cc2=O)c1 | -95.9

SMILES | hERG current change (%, negative = inhibition) at 1uM [%]
CC(C)c1c(C(=O)N/N=C/c2ccccc2C(=O)O)nnn1-c1nonc1N | 7.36
COc1cccc(-c2nc(OC(C)C)c3ccccc3n2)c1 | 7.09
CC(C)CC1NC(=O)N(CC(=O)NC2CCCc3ccccc32)C1=O (stereo not drawn) | 9.38
COc1ccc(CN2CCN(Cc3cccc4nonc34)CC2CCO)c(C)c1C (stereo not drawn) | -7.13
O=C(O)C(=O)O.c1ccc(COc2ccc(OCCCN3CCCC3)cc2)cc1 | -39.1
O=C(CNC(=O)c1ccccc1F)NCCc1ccc(Cl)cc1Cl | 7.52
O=C(CSc1nc2c(cnn2-c2ccc(F)cc2)c(=O)[nH]1)N1CCCCCC1 | 11
Cc1ccn2c(=O)nc(SCC(=O)NC3CCCCC3)nc2c1 | 2.62
COCCNC(=O)c1cc2c(=O)n3cccc(C)c3nc2n1C | 22.6
Cc1nc(NC(=O)CC(C)C)sc1-c1csc(Nc2ccc(Cl)cc2)n1 | 12.5
CCN1CCN(CCCN(Cc2ccco2)C(=S)Nc2ccc(Cl)cc2)CC1 | -18.6
COc1ccccc1Nc1nc(N)nc(CN2CCC(Cc3ccccc3)CC2)n1 | -95.7
Cc1cccc(C(=O)NC2CC3CCCC(C2)N3S(=O)(=O)c2ccccc2)c1 (stereo not drawn) | -63.4
c1ccc2c(N3CCCCC3)nc(N3CCCC3)nc2c1 | -64.6
O=C(CN1CCC(n2cnc3cc(F)ccc32)CC1)Nc1ccccc1Br | -23.5
CCCCN(C)C(=O)C1CCN(Cc2cccnc2)CC1 | 10.1
O=C(c1ccc(C(F)(F)F)cc1)N1CCCCC1 | -4.21
CSCCC(=O)N1CCC(n2nccc2NC(=O)CCc2ccccc2)CC1 | 5.02
COc1ccc(O)c(CN2CCC(n3nccc3NC(=O)C3CCCC3)CC2)c1 | -28.4
Cc1cc2n(n1)SC(Nc1cc(Cl)ccc1Cl)N2 (stereo not drawn) | 7.4
Cc1cc(OC(C)C(=O)NCCCn2ccnc2)c2c(C)cc(=O)oc2c1 (stereo not drawn) | 9.26

SMILES | hERG current change (%, negative = inhibition) at 1uM [%]
O=C(COC(=O)C1CCN(C(=O)c2ccc(Cl)cc2)CC1)Nc1ccccc1F | -11.5
Cc1ccc(-c2nc(CN3CCCC(C(=O)N4CCOCC4)C3)c(C)o2)cc1 (stereo not drawn) | -9.44
CC(=O)N1CCN(CC(=O)Nc2ccc([N+](=O)[O-])cc2Br)CC1 | -60.4
Cc1ccc(-c2csc(NC(=S)NC(=O)/C=C/c3ccco3)n2)cc1 | 23.2
O=C(NNc1c(Cl)cccc1Cl)C1CCC1 | 13.3
Cl.OC(COCc1ccc(Cl)cc1)CN1CCCCC1 (stereo not drawn) | 0.152
O=C1OC(c2ccc(Cl)cc2)/C(=C(/O)c2ccccc2)C1=O (stereo not drawn) | 2.03
Cn1cc(CC(=O)N2CCN(c3ccc(Cl)cc3)CC2)c2ccccc21 | -0.545
CN(C)S(=O)(=O)N1CCN(c2cc(Cl)ccc2Cl)CC1 | 16.5
CCC(C)(C)c1ccc(OCCCC[n+]2cccc(C)c2C)c(C(C)(C)CC)c1.[Br-] | -52.7
CC(C)(C)C(=O)Nc1c(Cl)cccc1OC(F)(F)F | 12.4
COc1ccc(C(=O)N/C(=C/c2cccs2)C(=O)NCCCn2ccnc2)cc1OC | 0.585
COc1ccccc1CN1CCC(n2nccc2NC(=O)CCc2ccccc2)CC1 | 7.89
COc1ccc(-c2cc3ccc(OCC(=O)NCC4CCC(C(=O)O)CC4)cc3oc2=O)cc1 (stereo not drawn) | 5.49
NC(=O)c1ccc(NC(=O)c2cc(S(=O)(=O)N3CCCCC3)ccc2N2CCOCC2)cc1 | 13.4
CC(C)(C)S(=O)(=O)c1cnc2c(-c3ccsc3)cnn2c1N | 15.9
Cc1ccc2cc(CN(CCN(C)C)C(=O)Nc3ccc(Cl)cc3)c(=O)[nH]c2c1 | -20.7
CSc1ccc(C(=O)C2CCCN(CCCn3cccn3)C2)cc1 (stereo not drawn) | -78.3
CCCCCc1cc(=O)oc2c(C(CCN3CCCCC3)c3cc(OC)c(OC)c(OC)c3)c(OC)cc(OC)c12 (stereo not drawn) | -10.6
COc1ccc(NC(=O)NC2CC3CCCC(C2)N3Cc2ccccc2)cc1 (stereo not drawn) | -17.4
Cc1nc(NC(=O)c2ccccc2[N+](=O)[O-])sc1C(=O)N(C)C | 16.4
